This is an account of results in the supplement of paper PMC11624193, “Coupling cellular drug-target engagement to downstream pharmacology with CeTEAM” (Nature Communications, 2024).

SMILES strings stand for the structures. Structures can show the parent of a compound that is named as a salt.

The assay deals with PARP1 L713F-nLuc biosensor (HCT116) (UniProt P09874). Briefly: PARP1 L713F-nLuc/akaLuc ratio relative to DMSO control (biosensor stabilization) (fold change); higher = more PARP1 biosensor stabilization (target engagement / stabilizer), active = hit call of the paper. The following applies: stock concentration (mM; final µM = stock mM x 1): 10; 24 h.
Chain of PARP1 L713F-nLuc biosensor (HCT116) (P09874 whole entry L713F, looked up): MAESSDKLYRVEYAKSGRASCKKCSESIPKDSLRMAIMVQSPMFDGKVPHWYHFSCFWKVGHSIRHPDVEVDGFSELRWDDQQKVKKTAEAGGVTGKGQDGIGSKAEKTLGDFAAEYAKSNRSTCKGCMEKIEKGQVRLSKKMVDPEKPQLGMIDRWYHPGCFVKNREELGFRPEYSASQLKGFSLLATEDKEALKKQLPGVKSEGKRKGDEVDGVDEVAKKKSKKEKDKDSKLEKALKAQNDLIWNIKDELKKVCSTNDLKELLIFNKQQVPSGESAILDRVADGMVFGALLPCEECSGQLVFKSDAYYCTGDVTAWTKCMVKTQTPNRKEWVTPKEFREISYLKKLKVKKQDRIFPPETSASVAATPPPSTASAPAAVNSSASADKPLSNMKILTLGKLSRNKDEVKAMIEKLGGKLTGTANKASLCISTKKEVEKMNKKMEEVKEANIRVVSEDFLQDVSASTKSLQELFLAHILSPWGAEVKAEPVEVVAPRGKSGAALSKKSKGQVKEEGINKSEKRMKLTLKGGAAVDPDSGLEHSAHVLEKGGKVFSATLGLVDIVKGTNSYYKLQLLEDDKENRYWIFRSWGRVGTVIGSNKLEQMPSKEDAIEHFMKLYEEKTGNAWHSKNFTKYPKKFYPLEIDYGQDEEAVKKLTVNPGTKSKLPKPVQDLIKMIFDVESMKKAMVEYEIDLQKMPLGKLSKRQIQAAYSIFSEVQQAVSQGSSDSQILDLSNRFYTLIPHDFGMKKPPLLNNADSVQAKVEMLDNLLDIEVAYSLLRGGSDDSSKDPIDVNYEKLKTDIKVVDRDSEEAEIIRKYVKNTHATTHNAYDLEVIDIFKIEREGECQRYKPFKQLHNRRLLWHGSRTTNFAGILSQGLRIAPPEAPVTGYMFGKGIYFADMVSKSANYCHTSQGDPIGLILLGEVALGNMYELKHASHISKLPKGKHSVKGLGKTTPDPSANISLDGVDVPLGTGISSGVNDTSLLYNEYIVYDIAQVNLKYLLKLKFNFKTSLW
Regarding `CNC(=O)CN1CCC(Oc2cc3c(Nc4cccc(Cl)c4F)ncnc3cc2OC)CC1` [Sapitinib (AZD8931)], the “PARP1 L713F-nLuc/akaLuc ratio” value was 0.797 (inactive).

On to `CC(C)N(C(=O)c1cc(F)ccc1Oc1cncnc1N1CC2(CCN(CC3CCC(NS(C)(=O)=O)CC3)CC2)C1)C(C)C` (centres undefined), for which the “PARP1 L713F-nLuc/akaLuc ratio” value was 0.677 (inactive).

As for `N[C@H]1C(O)O[C@H](CO)[C@@H](O)[C@@H]1O` (some centres undefined) [Glucosamine], the “PARP1 L713F-nLuc/akaLuc ratio” value was 1.02 (inactive).

As for `Clc1ccc(C(c2ccccc2Cl)C(Cl)Cl)cc1` (centres undefined) [Mitotane], the “PARP1 L713F-nLuc/akaLuc ratio” value was 0.67 (inactive).

As to `N#CC[C@H](C1CCCC1)n1cc(-c2ncnc3[nH]ccc23)cn1` [Ruxolitinib (phosphate)], the “PARP1 L713F-nLuc/akaLuc ratio” value was 0.575 (inactive).

Regarding `CCNC(=O)NCCSC[C@H]1O[C@@H](n2cnc3c(N)ncnc32)[C@H](O)[C@@H]1O`, the “PARP1 L713F-nLuc/akaLuc ratio” value is 0.751 (inactive).

As to `N#Cc1c(Oc2ccc(F)c(NC(=O)Cc3cccc(C(F)(F)F)c3)c2)ccc2nc(NC(=O)C3CC3)sc12`, the “PARP1 L713F-nLuc/akaLuc ratio” value was 0.538 (inactive).

`COC(=O)c1ccc(OC(=O)CCCCCCC(=O)NO)cc1` [Remetinostat]: the “PARP1 L713F-nLuc/akaLuc ratio” value was 1.25 (inactive).

On to `CNCc1ccc(-c2cc3cc(F)cc(C(N)=O)c3o2)cc1` [Mefuparib (hydrochloride)], for which the “PARP1 L713F-nLuc/akaLuc ratio” value is 10.5 (active).

For the compound `NC(=O)N1CCC(CC(=O)N2CCC([C@H]3c4ncc(Br)cc4CCc4cc(Cl)cc(Br)c43)CC2)CC1` [Lonafarnib], the “PARP1 L713F-nLuc/akaLuc ratio” value was 1.59 (inactive).

Regarding `FC(F)(F)c1ccc(CNc2ccc(Cc3c[nH]c4ncc(Cl)cc34)cn2)cn1` [Pexidartinib (PLX3397)], the “PARP1 L713F-nLuc/akaLuc ratio” value was 0.69 (inactive).

On to `NC(=O)c1cc(F)cc2c1C(=O)N(C1CCN(C3CCC(F)(F)CC3)CC1)C2`, for which the “PARP1 L713F-nLuc/akaLuc ratio” value was 6 (active).

Take `O=C1C(Cl)=C(NCCN2CCOCC2)C(=O)c2ncccc21`: the “PARP1 L713F-nLuc/akaLuc ratio” value is 0.636 (inactive).

Consider `CCOC(=O)c1ccnc(CNCC(=O)N(CC)CCN(C)C)c1`, for which the “PARP1 L713F-nLuc/akaLuc ratio” value is 2.92 (active).

`Cc1cnc(-c2ccccc2C(C)C)nc1NCc1ccc(-n2ccnn2)cc1`: the “PARP1 L713F-nLuc/akaLuc ratio” value was 0.718 (inactive).

On to `C=CC(=O)N1CCC[C@@H](n2nc(-c3ccc(Oc4ccccc4)cc3)c3c(N)ncnc32)C1`, for which the “PARP1 L713F-nLuc/akaLuc ratio” value was 0.773 (inactive).

Turning to `O=c1sn(-c2cccc3ccccc23)c(=O)n1Cc1ccccc1` [Tideglusib], the “PARP1 L713F-nLuc/akaLuc ratio” value is 1.22 (inactive).

As for `CNCc1ccc(-c2[nH]c3cc(F)cc4c3c2CCNC4=O)cc1` [Rucaparib (phosphate)], the “PARP1 L713F-nLuc/akaLuc ratio” value is 5.55 (active).

As for `NC(=O)C1CCCc2c1[nH]c1ccc(Cl)cc21` (centres undefined) [Selisistat], the “PARP1 L713F-nLuc/akaLuc ratio” value is 0.963 (inactive).

`CNS(=O)(=O)Nc1nccc(Cc2c(C)c3ccc(Oc4ncccn4)cc3oc2=O)c1F`: the “PARP1 L713F-nLuc/akaLuc ratio” value was 0.435 (inactive).

For the compound `O=C(O)c1ccc2c(c1)nc(NC(=O)c1ccccc1)n2CCCc1ccccc1`, the “PARP1 L713F-nLuc/akaLuc ratio” value is 1.26 (inactive).

Consider `N#Cc1cc2cc(CN3CCC(Nc4ncnc5sc(CC(F)(F)F)cc45)CC3)c(O)cc2n1Cc1cn[nH]c1`, for which the “PARP1 L713F-nLuc/akaLuc ratio” value was 0.315 (active).

On to `CCCCCCCc1ccc(CCc2cccc(O)c2C(=O)O)cc1`, for which the “PARP1 L713F-nLuc/akaLuc ratio” value was 0.768 (inactive).

With `N[C@@H]1CCCN(c2c(/C=C3\SC(=O)NC3=O)cccc2-c2ccccc2)C1`, the “PARP1 L713F-nLuc/akaLuc ratio” value was 0.726 (inactive).

Take `COCCOc1cnc2ccn([C@H](C)c3nnc4c(F)cc(-c5cnn(C)c5)cn34)c(=O)c2c1`: the “PARP1 L713F-nLuc/akaLuc ratio” value is 0.857 (inactive).

With `CC(NC(=O)c1ccccc1/N=C/c1c(O)ccc2ccccc12)c1ccccc1` (centres undefined) [Sirtinol], the “PARP1 L713F-nLuc/akaLuc ratio” value was 0.699 (inactive).

Regarding `NC(=O)c1cccc2cn(-c3ccc([C@@H]4CCCNC4)cc3)nc12` [Niraparib (MK-4827)], the “PARP1 L713F-nLuc/akaLuc ratio” value was 6.42 (active).

Turning to `Cc1nc(=O)c2cc(CN(C)c3ccc(C(=O)N[C@@H](CCC(=O)O)C(=O)O)s3)ccc2[nH]1` [Raltitrexed], the “PARP1 L713F-nLuc/akaLuc ratio” value is 1.07 (inactive).

As for `O=C(Nc1ccccc1-c1cn2c(CN3CCNCC3)csc2n1)c1cnc2ccccc2n1` [SRT 1720 (Hydrochloride)], the “PARP1 L713F-nLuc/akaLuc ratio” value was 1.16 (inactive).

With `CCCc1cc(C)[nH]c(=O)c1CNC(=O)c1cc(-c2ccnc(N3CCN(C)CC3)c2)cc2c1cnn2C(C)C`, the “PARP1 L713F-nLuc/akaLuc ratio” value is 2.54 (inactive).

Consider `CCOC(=O)c1c[nH]c2c(ccc3cccnc32)c1=O` [1,4-DPCA ethyl ester], for which the “PARP1 L713F-nLuc/akaLuc ratio” value was 1.19 (inactive).

As for `COc1ccc(/C=C/C(=O)NO)c(-c2ccc(-c3ccccc3)cc2)c1`, the “PARP1 L713F-nLuc/akaLuc ratio” value was 0.65 (inactive).

Consider `COc1cc(C(=O)Nc2ccccc2-c2cn3c(CN4CCNCC4)csc3n2)cc(OC)c1OC`, for which the “PARP1 L713F-nLuc/akaLuc ratio” value is 0.569 (inactive).

On to `O=C(c1ccc(F)c(F)c1Nc1ccc(I)cc1F)N1CC(O)([C@@H]2CCCCN2)C1` [Cobimetinib (GDC-0973, RG7420)], for which the “PARP1 L713F-nLuc/akaLuc ratio” value is 0.687 (inactive).
